Where “and” joins values, the source holds several entries; their conditions need not be identical. Identical values can stand only once. A structure can be active in one record and inactive in another. Calls of active or inactive are those of the source. Unless noted, calls follow the shape of the dose curve; as a rule, active = well fitted curve in the direction sought with a large enough effect in the repeat runs; inconclusive = weak or mixed curves; inactive = no such curve, though single readings can be large; an effect the other way counts as inactive or inconclusive.
What was measured:
[1] = qHTS assay to identify small molecule antagonists of the glucocorticoid receptor (GR) signaling pathway - cell viability counter screen (AID 720693); also: nearly all actives have a fitted effect of over 55% in size; also: potency is read from the fitted curve at half-maximal effect
[2] = qHTS assay for identifying genotoxic compounds that show differential cytotoxicity against isogenic chicken DT40 cell lines with known DNA damage response pathways - wild type cell line (AID 743012); also: nearly all actives have a fitted effect of over 60% in size; also: potency is read from the fitted curve at half-maximal effect
Summary of the method: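 300 wt DT40 cells/well; cpd (DMSO) pintool-transferred after ~0.5 h at 37 C/5% CO2; 40 h incubation; CellTiter-Glo added, 30 min RT; luminescence read.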

[3] = qHTS assay for identifying genotoxic compounds that show differential cytotoxicity against isogenic chicken DT40 cell lines with known DNA damage response pathways - Rev3 mutant cell line (AID 743014); also: nearly all actives have a fitted effect of over 55% in size; also: potency is read from the fitted curve at half-maximal effect
[4] = qHTS assay for identifying genotoxic compounds that show differential cytotoxicity against isogenic chicken DT40 cell lines with known DNA damage response pathways - Rad54/Ku70 mutant cell line (AID 743015); also: nearly all actives have a fitted effect of over 60% in size; also: potency is read from the fitted curve at half-maximal effect
[5] = qHTS assay to identify small molecule antagonists of the androgen receptor (AR) signaling pathway - cell viability counter screen (AID 743033; also: nearly all actives have a fitted effect of over 45% in size; also: potency is read from the fitted curve at half-maximal effect)
[6] = qHTS assay to identify small molecule antagonists of the androgen receptor (AR) signaling pathway using the MDA cell line - cell viability counter screen (AID 743041; also: nearly all actives have a fitted effect of over 45% in size; also: potency is read from the fitted curve at half-maximal effect)
Summary of the method: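 Using the breast carcinoma line MDA-kb2 AR-luc, test chemicals were co-incubated with R1881 for 16 h; CellTiter-Fluor reagent, added at 15.5 h, provided a fluorescence measure of live cells.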

[7] = qHTS assay to identify small molecule antagonists of the thyroid receptor (TR) signaling pathway - cell viability counter screen (AID 743064); also: nearly all actives have a fitted effect of over 50% in size; also: potency is read from the fitted curve at half-maximal effect
Summary of the method: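 GH3.TRE-Luc rat pituitary cells dosed after 4 hr plating, co-stimulated with T3 at 1 nM final, incubated 23.5 h at 37 C. Viability measured in the same wells by CellTiter-Fluor fluorescence after 30 min further at 37 C.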

[8] = qHTS assay to identify small molecule antagonists of the thyroid receptor (TR) signaling pathway (AID 743065); also: nearly all actives have a fitted effect of over 55% in size; also: potency is read from the fitted curve at half-maximal effect
Summary of the method: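 Antagonism measured as loss of luciferase signal in GH3 cells stably carrying a TRE-luciferase reporter, co-treated with compound and T3 (1 nM final) for 23.5 h at 37 C. Viability was read in the same well by CellTiter-Fluor.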

[9] = test system: thyroid hormone receptor (rat, GH3 cells); assay: qHTS assay to identify small molecule agonists of the thyroid receptor (TR) signaling pathway (AID 743066; calls by dose curve)
[10] = qHTS assay to identify small molecule antagonists of the estrogen receptor alpha (ER-alpha) signaling pathway - cell viability counter screen (AID 743074; calls by dose curve; also: nearly all actives have a fitted effect of over 45% in size; also: potency is read from the fitted curve at half-maximal effect)
[11] = qHTS assay to identify small molecule antagonists of the estrogen receptor alpha (ER-alpha) signaling pathway using the BG1 cell line - cell viability counter screen (AID 743081);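 also: compound given together with 17beta-estradiol as the ER stimulus; nearly all actives have a fitted effect of over 45% in size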; also: potency is read from the fitted curve at half-maximal effect
Aromatase (Homo sapiens) = Aromatase (Homo sapiens) (UniProt P11511); assay: qHTS assay to identify aromatase inhibitors (AID 743083); also: nearly all actives have a fitted effect of over 55% in size; also: potency is read from the fitted curve at half-maximal effect
Aromatase (Homo sapiens), sequence (P11511 whole entry, looked up): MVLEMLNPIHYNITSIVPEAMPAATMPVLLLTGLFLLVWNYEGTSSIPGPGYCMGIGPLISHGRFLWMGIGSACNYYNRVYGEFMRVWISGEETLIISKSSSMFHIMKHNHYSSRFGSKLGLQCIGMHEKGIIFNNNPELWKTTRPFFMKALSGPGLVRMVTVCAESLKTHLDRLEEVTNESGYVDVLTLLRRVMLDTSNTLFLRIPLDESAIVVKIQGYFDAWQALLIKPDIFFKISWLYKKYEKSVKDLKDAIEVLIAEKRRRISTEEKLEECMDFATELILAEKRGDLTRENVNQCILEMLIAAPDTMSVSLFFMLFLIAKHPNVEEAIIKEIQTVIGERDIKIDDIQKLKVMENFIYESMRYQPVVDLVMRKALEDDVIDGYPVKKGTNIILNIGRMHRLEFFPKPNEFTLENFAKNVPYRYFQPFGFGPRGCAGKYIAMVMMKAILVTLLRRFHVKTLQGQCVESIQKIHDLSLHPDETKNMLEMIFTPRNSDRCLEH

[12] = qHTS assay to identify aromatase inhibitors - cell viability counter screen (AID 743084); also: potency is read from the fitted curve at half-maximal effect
[13] = molecular target: Androgen receptor (Homo sapiens) (UniProt P10275); assay: qHTS assay to identify small molecule agonists of the androgen receptor (AR) signaling pathway using the MDA cell line (AID 743040; also: nearly all actives have a fitted effect of over 20% in size)
Androgen receptor (Homo sapiens), sequence (P10275 whole entry, looked up): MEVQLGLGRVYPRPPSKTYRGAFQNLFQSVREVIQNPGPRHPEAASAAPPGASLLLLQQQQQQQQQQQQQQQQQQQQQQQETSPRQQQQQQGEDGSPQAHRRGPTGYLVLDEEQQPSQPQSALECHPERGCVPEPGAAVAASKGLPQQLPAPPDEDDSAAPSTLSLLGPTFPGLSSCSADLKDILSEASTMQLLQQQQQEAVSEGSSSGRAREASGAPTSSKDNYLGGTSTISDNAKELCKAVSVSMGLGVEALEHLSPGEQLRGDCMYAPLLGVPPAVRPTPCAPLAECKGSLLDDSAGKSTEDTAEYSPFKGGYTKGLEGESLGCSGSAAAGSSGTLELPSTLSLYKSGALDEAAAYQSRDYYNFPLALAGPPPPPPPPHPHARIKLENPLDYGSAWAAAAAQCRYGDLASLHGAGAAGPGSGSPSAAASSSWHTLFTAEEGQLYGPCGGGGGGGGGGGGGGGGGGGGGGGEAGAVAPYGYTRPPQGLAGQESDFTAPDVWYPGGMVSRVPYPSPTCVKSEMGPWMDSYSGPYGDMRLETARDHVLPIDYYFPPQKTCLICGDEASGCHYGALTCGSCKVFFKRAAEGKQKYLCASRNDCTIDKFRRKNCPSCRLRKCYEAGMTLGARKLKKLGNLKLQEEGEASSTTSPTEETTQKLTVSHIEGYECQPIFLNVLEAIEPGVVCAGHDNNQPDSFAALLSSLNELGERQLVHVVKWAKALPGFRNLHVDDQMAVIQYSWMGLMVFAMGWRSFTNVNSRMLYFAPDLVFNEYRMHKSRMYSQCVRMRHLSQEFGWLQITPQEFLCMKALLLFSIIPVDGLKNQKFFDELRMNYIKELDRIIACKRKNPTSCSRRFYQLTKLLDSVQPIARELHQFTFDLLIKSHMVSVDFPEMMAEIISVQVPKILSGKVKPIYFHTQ
Summary of the method: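 Stable MMTV-luciferase reporter in MDA-kb2 cells; note the promoter carries GR as well as AR response elements. 16 h compound treatment, 37C, 0% CO2; ONE-Glo luminescence endpoint.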

[14] = molecular target: Androgen receptor (Homo sapiens) (UniProt P10275); assay: qHTS assay to identify small molecule antagonists of the androgen receptor (AR) signaling pathway using the MDA cell line (AID 743042; also: nearly all actives have a fitted effect of over 55% in size; also: potency is read from the fitted curve at half-maximal effect)
Summary of the method: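 Antagonist mode: compounds plus R1881 agonist added to MDA-kb2 AR-luc cells, incubated 16 h at 37C. Luciferase reporter luminescence quantified, with multiplexed CellTiter-Fluor readout for cell viability.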

[15] = molecular target: Estrogen receptor (Homo sapiens) (UniProt P03372); assay: qHTS assay to identify small molecule antagonists of the estrogen receptor alpha (ER-alpha) signaling pathway (AID 743069; active = well fitted curve in the direction sought with a large enough effect in the signal ratio in the repeat runs, not every such curve was filed as active; inconclusive = weak or mixed curves, or effect the other way; inactive = no such curve, though single readings can be large or run the other way; the % refers to the signal ratio; also: potency is read from the fitted curve at half-maximal effect)
Estrogen receptor (Homo sapiens), sequence (P03372 whole entry, looked up): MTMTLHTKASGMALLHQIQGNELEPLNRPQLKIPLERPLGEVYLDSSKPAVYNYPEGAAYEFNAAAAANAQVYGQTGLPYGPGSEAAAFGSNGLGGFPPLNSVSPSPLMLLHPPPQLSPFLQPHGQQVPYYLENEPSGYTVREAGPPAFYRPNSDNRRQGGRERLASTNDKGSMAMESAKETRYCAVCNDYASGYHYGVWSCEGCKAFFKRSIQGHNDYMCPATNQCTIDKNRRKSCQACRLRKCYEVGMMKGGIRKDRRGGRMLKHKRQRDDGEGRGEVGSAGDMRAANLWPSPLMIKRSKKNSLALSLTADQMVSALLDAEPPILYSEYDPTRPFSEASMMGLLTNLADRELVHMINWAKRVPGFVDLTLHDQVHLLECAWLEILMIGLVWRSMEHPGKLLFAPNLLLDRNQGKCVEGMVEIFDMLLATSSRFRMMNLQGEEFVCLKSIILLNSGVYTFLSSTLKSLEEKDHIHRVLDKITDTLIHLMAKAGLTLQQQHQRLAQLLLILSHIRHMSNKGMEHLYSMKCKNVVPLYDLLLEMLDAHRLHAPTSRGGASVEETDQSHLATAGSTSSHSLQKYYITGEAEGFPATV
Summary of the method: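 Fluorescence intensity from a beta-lactamase FRET substrate served as the read-out. Cells: HEK293 with stably integrated ER-alpha-UAS-bla reporter. Agonist 17beta-estradiol was co-added with compounds; incubation 18 hr at 37C, substrate 2 hr at room temperature.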

[16] = molecular target: Estrogen receptor (Homo sapiens) (UniProt P03372); assay: qHTS assay to identify small molecule agonists of the estrogen receptor alpha (ER-alpha) signaling pathway (AID 743075; calls by dose curve; also: potency is read from the fitted curve at half-maximal effect); conditions: HEK293 ER-alpha-UAS-bla, beta-lactamase FRET ratio, 18 h; activation: at 70.1 µM (top of the series)
[17] = molecular target: Estrogen receptor (Homo sapiens) (UniProt P03372); assay: qHTS assay to identify small molecule agonists of the estrogen receptor alpha (ER-alpha) signaling pathway using the BG1 cell line (AID 743079); conditions: BG1Luc4E2 cells, ERE-luciferase agonist, 22 h; also: nearly all actives have a fitted effect of over 20% in size
[18] = qHTS assay to identify small molecule antagonists of the estrogen receptor alpha (ER-alpha) signaling pathway using the BG1 cell line (AID 743080; calls by dose curve;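 also: BG1 cells stimulated with 17beta-estradiol alongside compound; nearly all actives have a fitted effect of over 25% in size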; also: potency is read from the fitted curve at half-maximal effect)
Summary of the method: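 Readout is ONE-Glo luminescence, taken 30 min at room temperature after reagent addition, preceded by a CellTiter-Fluor viability read; BG1-Luc-4E2 cells had received compound and 17beta-estradiol for 21.5 h at 37 C.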

[19] = molecular target: Androgen receptor (Homo sapiens) (UniProt P10275); assay: qHTS assay to identify small molecule antagonists of the androgen receptor (AR) signaling pathway (AID 743035; active = well fitted inhibition curve with a large enough effect in the signal ratio in the repeat runs, not every such curve was filed as active; inconclusive = weak or mixed curves, or effect the other way; inactive = no such curve, though single readings can be large or run the other way; the % refers to the signal ratio; also: potency is read from the fitted curve at half-maximal effect)
Summary of the method: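 In this cell-based reporter screen, compounds were tested in concentration series against R1881-activated HEK293 cells expressing beta-lactamase under UAS control; after 16 h at 37C, FRET substrate was added and fluorescence read 2 h later.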
% is scaled to controls: 0 for no effect and ±100 for the full control effect.

CO[Si](CCCNc1ccccc1)(OC)OC
inactive: Potency [1] | Potency [5] | Potency [6] | Potency [7] | Potency [8] | Potency [9] | Potency [10] | Potency [11] | Potency (Aromatase (Homo sapiens)) | Potency [12]
active: Potency [2] 12.2 µM | Potency [3] 15.4 µM | Potency [4] 8.63 µM

CN1CCC(Nc2ncc3ncnc(Nc4ccc(F)c(Cl)c4)c3n2)CC1
inactive: Potency [1] | Potency [5] | Potency [13] | Potency [14] | Potency [10]
active: Potency [2] 13.3 µM | Potency [3] 23.7 µM | Potency [4] 21.1 µM | Potency [7] 11.9 µM | Potency [8] 9.44 µM

C[C@H]1[C@H]2CC[C@H]3[C@@H]4CC=C5C[C@@H](N(C)C)CC[C@]5(C)[C@H]4CC[C@]23CN1C
inactive: Potency [1] | Potency [5] | Potency [13] | Potency [6] | Potency [7] | Potency [8] | Potency [9] | Potency [10] | Potency (Aromatase (Homo sapiens)) | Potency [12]
active: Potency [2] 15 µM | Potency [3] 11.9 µM | Potency [4] 16.8 µM

CCCCCCCCCCCC(=O)NCCCN(C)C
active: Potency [1] 30.9 µM | Potency [2] 6.11 µM | Potency [3] 10.9 µM | Potency [4] 6.86 µM | Potency [5] 43.6 µM | Potency [7] 17.2 µM | Potency [8] 17.2 µM | Potency [10] 49 µM | Potency [11] 61.1 µM | Potency (Aromatase (Homo sapiens)) 43.3 µM | Potency [12] 54.5 µM
inactive: Potency [13]

C[C@@H](NCCCc1cccc(C(F)(F)F)c1)c1cccc2ccccc12
active: Potency [1] 13.4 µM | Potency [2] 5.31 µM | Potency [3] 5.96 µM | Potency [4] 5.96 µM | Potency [5] 19 µM | Potency [7] 7.5 µM | Potency [8] 8.41 µM | Potency [10] 23.9 µM | Potency (Aromatase (Homo sapiens)) 13.3 µM | Potency [12] 21.1 µM
inactive: Potency [13]

CC(=O)S[C@@H]1CC2=CC(=O)CC[C@]2(C)[C@H]2CC[C@@]3(C)[C@@H](CC[C@@]34CCC(=O)O4)[C@H]12
inactive: Potency [5] | Potency [6] | Potency [9] | Potency [10] | Potency [16] | activation ([17]; at 70.3 µM (top of the series)) 7.41% and -17.9% | Potency [11] | Potency [12]
inactive and 48.6 µM (active): Potency [18]
active: Potency [1] 49 µM | Potency [2] 7.5 µM and 6.11 µM | Potency [3] 9.44 µM and 6.11 µM | Potency [4] 8.41 µM and 6.11 µM | Potency [7] 27.3 µM | Potency [8] 26.6 µM and 27.3 µM | Potency [15] 12.3 µM [inconclusive] | Potency (Aromatase (Homo sapiens)) 26.6 µM and 27.3 µM

CSc1cnc(C)cn1
inactive: Potency [1] | Potency [2] | Potency [3] | Potency [4] | Potency [5] | Potency [6] | Potency [7] | Potency [8] | Potency [9] | Potency [15] | Potency [10] | Potency [16] | activation ([17]; at 95 µM (top of the series)) 0.548% | Potency [18] | Potency [11] | Potency (Aromatase (Homo sapiens)) | Potency [12]

CC(C)(C)C(=O)OCOC(=O)C1N2C(=O)CC2S(=O)(=O)C1(C)C (stereo not drawn)
inactive: Potency [1] | Potency [2] | Potency [3] | Potency [4] | Potency [5] | Potency [13] | Potency [6] | Potency [14] | Potency [7] | Potency [8] | Potency [9] | Potency [10] | Potency [16] | activation ([17]; at 70.3 µM (top of the series)) -1.04% | Potency [18] | Potency [11] | Potency (Aromatase (Homo sapiens)) | Potency [12]
active: Potency [19] 6.74 µM | Potency [15] 3.38 µM [inconclusive]

O=S1(=O)CC(Cl)(Cl)C(Cl)(Cl)C1
active: Potency [1] 9.77 µM | Potency [2] 0.122 µM | Potency [3] 0.172 µM | Potency [4] 0.154 µM | Potency [5] 4.36 µM | Potency [6] 13.7 µM | Potency [14] 2.17 µM | Potency [7] 1.93 µM | Potency [8] 1.37 µM | Potency [15] 21.9 µM [inconclusive] | Potency [10] 49 µM | Potency [16] 12.3 µM [inconclusive] | Potency [11] 30.6 µM | Potency (Aromatase (Homo sapiens)) 1.93 µM | Potency [12] 2.17 µM
inactive: Potency [13]

NNc1nc(-c2ccccc2)cs1
inactive: Potency [1] | Potency [2] | Potency [3] | Potency [4] | Potency [5] | Potency [6] | Potency [9] | Potency [10] | Potency [16] | activation ([17]; at 95 µM (top of the series)) 7.73% | Potency [18] | Potency (Aromatase (Homo sapiens)) | Potency [12]
active: Potency [7] 31.5 µM | Potency [8] 14.1 µM

Nc1ccc(N)c2ccccc12
inactive: Potency [13] | Potency [9] | Potency [16]
active: Potency [1] 21.8 µM | Potency [2] 15.3 µM | Potency [3] 5.44 µM | Potency [4] 6.85 µM | Potency [5] 12.3 µM | Potency [14] 17.2 µM | Potency [7] 30.6 µM | Potency [8] 48.5 µM | Potency [10] 21.8 µM | Potency [11] 5.44 µM | Potency [12] 3.85 µM

NNC(=O)c1cccc(C(=O)NN)c1
inactive: Potency [1] | Potency [2] | Potency [3] | Potency [4] | Potency [5] | Potency [19] | Potency [13] | Potency [6] | Potency [14] | Potency [7] | Potency [8] | Potency [9] | Potency [15] | Potency [10] | Potency [16] | activation ([17]; at 70.3 µM (top of the series)) 4.33% | Potency [18] | Potency [11] | Potency (Aromatase (Homo sapiens)) | Potency [12]
